Marburg entry inh: blocks Marburg virus binding to or entry into cells; Marburg virus pseudotyped entry inhibition, cell reporter; Potency, µM (titrated, usually from 37.8 µM), inactives show at the top dose activity change, negative = inhibition, hits mostly inhibitors; hit rate 1.8% among 300,000; AID 540276; calls by dose curve; tested in HEK293 cells
VACV mCherry inh: inhibitors of vaccinia virus infection (mCherry reporter signal) | Potency, µM (doses to about 36.5 µM), for the others: top-dose activity change, negative = inhibition, most hits filed as inhibitors | hit rate 0.63% among 310,000 | Vaccinia virus mCherry reporter infection, fluorescence; calls by dose curve; tested in A549 cells; also: nearly all actives have a fitted effect of over 35% in size
FMDV antiviral: blocks foot and mouth disease virus | FMDV antiviral cell-based qHTS | AID 1159524 | hit rate 1.2% among 410,000 | Potency, µM (series often up to 57.9 µM), inactives show at the highest dose activity change, negative = inhibition, hits mostly inhibitors; calls by dose curve; tested in HEK293T cells; also: read-out not given here; nearly all actives have a fitted effect of over 45% in size
LASV entry inh: Lassa virus entry inhibition; Lassa virus pseudotype entry inhibition, cell reporter; Potency, µM (titrated, usually from 37.9 µM), for inactives: at the top dose activity change, negative = inhibition, hits mostly inhibitors; hit rate 1.2% among 300,000; AID 540256; calls by dose curve; tested in HEK293 cells; also: nearly all actives have a fitted effect of over 50% in size
Vaccinia Venus: vaccinia inhibition (Venus reporter) | Vaccinia virus Venus reporter expression, fluorescence | Potency, µM (series often up to 36.5 µM), for the others: at the highest dose activity change, negative = inhibition, most hits filed as inhibitors | hit rate 0.46% among 330,000; calls by dose curve; tested in A549 cells; also: nearly all actives have a fitted effect of over 30% in size
The depositor's hits bear a star; ! = not active in a repeat; [ ] = dose if it differs, or a comment. Sampled rows, rich in hits. Any-hit rate of the full collection: about 3.2%. % is scaled to controls: 0 for no effect and ±100 for the full control effect; potency is read from the fitted curve at half-maximal effect.

COc1cccc2c1C(=O)c1c(O)c3c(c(O)c1C2=O)C[C@@](O)(C(C)=O)C[C@@H]3O[C@H]1C[C@H](N)[C@H](O)[C@H](C)O1 was read as Marburg entry inh 0.23µM*, VACV mCherry inh 228%, FMDV antiviral -15%, LASV entry inh inconclusive and Vaccinia Venus inactive.
`COC(=O)C(C(C)=O)[C@@H](NC(=O)OC(C)(C)C)c1ccccc1` (stereo not given in full) gave Marburg entry inh -7%[14.2 µM].
O=C1c2ccccc2C(=Cc2cccnc2)c2ccccc21 was read as VACV mCherry inh inactive, FMDV antiviral 12% and Vaccinia Venus -1%.
COc1ccc(NC(=S)N2CCCN(Cc3cccc(Cl)c3)C2)cc1 was read as Marburg entry inh inconclusive, VACV mCherry inh -23%, FMDV antiviral -8%, LASV entry inh inconclusive and Vaccinia Venus 9%.
`COCC(C)n1c(C)cc(C(=O)COC(=O)CNC(=O)c2ccccc2)c1C` (stereo not given) gave Marburg entry inh 54%, FMDV antiviral -8% and LASV entry inh 4%.
O=C(NC1C=CS(=O)(=O)C1)c1sc2ccccc2c1Cl (stereo not given) was read as Marburg entry inh 21µM*, VACV mCherry inh 10µM*, LASV entry inh inconclusive and Vaccinia Venus inconclusive.
Screening COc1ccc(CCNC(=O)C(=O)NCC(c2cccs2)S(=O)(=O)c2ccc(C)cc2)cc1 (stereo not given) returned VACV mCherry inh -11%, FMDV antiviral 20µM*, LASV entry inh inconclusive and Vaccinia Venus -7%.
Screening Cc1ccc(S(=O)(=O)N2CCCCC2)cc1NC(=O)Cn1ncc(Cl)c(Cl)c1=O returned FMDV antiviral 20µM*.
COC(=O)c1ccsc1NC(=O)CN1CCN(c2ncccn2)CC1 was read as Marburg entry inh inconclusive, VACV mCherry inh -7%, FMDV antiviral inconclusive, LASV entry inh inconclusive and Vaccinia Venus -3%.
COc1cc(C(=O)OCCCN2CCCN(CCCOC(=O)c3cc(OC)c(OC)c(OC)c3)CC2)cc(OC)c1OC was read as Marburg entry inh 5.2µM*, VACV mCherry inh -6%, FMDV antiviral -15%, LASV entry inh inconclusive and Vaccinia Venus -9%.
`CN1CCN(c2ccc(-c3cccc(NC(=O)COc4ccc(Cl)cc4)c3)nn2)CC1` gave Marburg entry inh inconclusive, VACV mCherry inh -3%, FMDV antiviral -53%, LASV entry inh inconclusive and Vaccinia Venus -23%.
Screening CCC(Oc1nc2ccccc2nc1-c1ccccc1NC(C)=O)C(=O)c1ccccc1 (stereo not given) returned Marburg entry inh -8%, VACV mCherry inh -14%, FMDV antiviral -15%, LASV entry inh 18µM* and Vaccinia Venus -10%.
`COc1ccccc1NC(=O)CSc1nnc(-c2nonc2NC(C)=O)n1-c1ccccc1` gave Marburg entry inh 4%[46.1 µM], VACV mCherry inh -6%, FMDV antiviral -6%, LASV entry inh -8%[46.1 µM] and Vaccinia Venus -10%.
For Cc1ccccc1Oc1nc2c(C)cccn2c(=O)c1/C=C(\C#N)C(=O)Nc1c(C)n(C)n(-c2ccccc2)c1=O the results were Marburg entry inh inconclusive, VACV mCherry inh inactive, FMDV antiviral 32µM*, LASV entry inh inconclusive and Vaccinia Venus -8%.
Screening CCSc1nnc(NC(=O)C(C)(C(F)(F)F)C(F)(F)F)s1 returned Marburg entry inh inconclusive, FMDV antiviral -21% and LASV entry inh -4%.
`COc1ccc(OC)c(NC(=O)Nc2c(O)ccc3ccccc23)c1` gave FMDV antiviral 21%.
For CCc1cccc(-n2c(=O)c3cccnc3n2CC(=O)Nc2c(C)cc(C)cc2C)c1 the results were VACV mCherry inh 3%[7.34 µM], FMDV antiviral -20%, LASV entry inh 27%[46.1 µM] and Vaccinia Venus -1%[7.34 µM].
For CCc1cc(=O)oc2cc(C)c(CN3CCC[C@@H](C)C3)c(O)c12 the results were Marburg entry inh 14%.
Screening COc1cccc(OC)c1OCCNCC1COc2ccccc2O1 (stereo not given) returned Marburg entry inh 13µM*!, VACV mCherry inh -7%, FMDV antiviral -28%, LASV entry inh -6% and Vaccinia Venus -10%.
Screening CCn1nc(-c2ccc(C)cc2)nc2c(=O)n(C)c(=O)nc1-2 returned VACV mCherry inh 2.5µM* and Vaccinia Venus 3.2µM*.
CC(C)C[C@@H](CN1CCCC1CN1C(=S)NC[C@@H]1Cc1ccc(O)cc1)N1C[C@H](Cc2ccc(O)cc2)N(CCc2ccccc2)C1=S (stereo not given in full) was read as VACV mCherry inh -3%, FMDV antiviral 0% and Vaccinia Venus 10µM*.
